# Results filed as inconclusive are left out. Where a call stands in place of a potency, no number is given. Activity calls are given as the source filed them. Unless noted, calls come from the whole dose curve; as a rule, active = well fitted curve in the direction sought with a large enough effect; inconclusive = small, poorly fitted or top-dose-only effect, or another doubt; inactive = no such curve, though single readings can be large; an effect the other way counts as inactive or inconclusive.
# How the values were obtained:
# [1] = tested on: Zika virus NS2B-NS3 protease (unlinked complex); experiment: Primary screen GU Rhodamine qHTS for Zika virus inhibitors: Unlinked NS2B-NS3 protease assay (AID 1347159); note: nearly all actives have a fitted effect of over 60% in size
# Summary of the method: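 In dose–response format, inhibition of unlinked protease (25 nM) was measured with 1.5 microM bis-peptide Rhodamine110 substrate. Aprotinin served as the intraplate control.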
# [2] = Primary qHTS for inhibitors of nuclear receptor binding SET domain protein 2 (NSD2) in an RCH-ACV wild type WT cells (2C) (AID 1645877); note: nearly all actives have a fitted effect of over 70% in size; note: potency is the fitted concentration of half-maximal effect
# [3] = biological target: Glutathione peroxidase 1 (Homo sapiens) (UniProt P07203); experiment: Primary qHTS Assay for Inhibitors of Recombinant Selenoprotein Glutathione Peroxidase 1 (GPX1) (AID 1845191); note: nearly all actives have a fitted effect of over 65% in size
# Summary of the method: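 GPX1 10 nM, GR 100 nM, GSH 1 mM, NADPH 0.5 mM, CHP 0.5 mM (final). 30-min cpd preincubation, RT. Ex340/Em450 read t=0, t=15 min.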
# [4] = tested on: KB-3-1; experiment: Cytotoxic Profiling of Annotated Libraries Using Quantitative High-Throughput Screening (AID 1296008); details: Five cell lines viability, CellTiter-Glo ATP luminescence, 48-72 h; max response: stronger effect = lower value; note: nearly all actives have a fitted effect of over 60% in size; note: potency is the fitted concentration of half-maximal effect
# Summary of the method: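 Compounds were pin-transferred onto cells and incubated 48 or 72 hr at 37 degree Celsius, 95% humidity. CellTiter-Glo was added, plates sat 10 min at room temperature, then ATP-coupled luminescence was imaged as the viability read-out.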
# [5] = tested on: JEG-3; experiment: Primary qHTS to identify gynecologic anti-cancer compounds using libraries of approved drugs and bioactive compounds (AID 1345084); details: Gynecologic cancer cell panel viability, ATPlite luminescence, 48 h; series mostly up to 57.5 µM; note: nearly all actives have a fitted effect of over 55% in size; note: potency is the fitted concentration of half-maximal effect
# Summary of the method: (§1)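 Cell viability after 48 h drug treatment, ATPlite luminescence readout; five doses.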
# [6] = Primary fluorescence-based thiol-reactive (MSTI) qHTS assay for identification of artifact compounds. (AID 1845221); note: nearly all actives have a fitted effect of over 65% in size; note: potency is the fitted concentration of half-maximal effect
# Summary of the method: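 Probe: MSTI 4 uM, PBS pH 7.4, 2% DMSO. Incubation 1 h, RT, light-protected. Readout fluorescence 525/598 nm.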
# [7] = tested on: HeLa; experiment: Primary qHTS to identify gynecologic anti-cancer compounds using libraries of approved drugs and bioactive compounds (AID 1345084); details: Gynecologic cancer cell panel viability, ATPlite luminescence, 48 h; series mostly up to 57.5 µM; note: nearly all actives have a fitted effect of over 55% in size; note: potency is the fitted concentration of half-maximal effect
# Summary of the method: as §1
# [8] = tested on: CAOV3; experiment: as above; details: Gynecologic cancer cell panel viability, ATPlite luminescence, 48 h; series mostly up to 57.5 µM
# Summary of the method: as §1
# [9] = tested on: SKOV3; experiment: as above; details: Gynecologic cancer cell panel viability, ATPlite luminescence, 48 h; series mostly up to 57.5 µM
# Summary of the method: as §1
# [10] = tested on: HACAT; experiment: qHTS assay to identify novel small-molecules to repurpose for Merkel cell carcinoma treatment (AID 1296009); details: MCC and control cell lines, CellTiter-Glo viability, 72 h; at 44.8 µM (top of the series) unless noted; note: nearly all actives have a fitted effect of over 60% in size
# Summary of the method: (§2)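 Luminescence from CellTiter-Glo, read 10 min after addition at room temperature, reported viability following a 72 hr, 37 degree celsius treatment with NPC or MIPE compounds in titration; values normalized to plate controls.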
# [11] = tested on: NIH3T3; experiment: as above; details: MCC and control cell lines, CellTiter-Glo viability, 72 h; at 44.8 µM (top of the series) unless noted
# Summary of the method: as §2
# [12] = P-glycoprotein substrates identified in KB-3-1 adenocarcinoma cell line, qHTS therapeutic library screen (AID 1346986); note: nearly all actives have a fitted effect of over 60% in size
# Summary of the method: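 Using luminescence to quantify ATP, parental and P-gp-overexpressing KB cells were compared after 72 h compound titration. KB-8-5-11 was also run with the P-gp inhibitor tariquidar.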
# [13] = biological target: Cytochrome P450 2D6 (Homo sapiens) (UniProt P10635); experiment: Cytochrome P450 family 2 subfamily D member 6 (CYP2D6) small molecule antagonists: luciferase biochemical (cell-free) qHTS assay (AID 1645840; active = well fitted curve in the direction sought with a large enough effect in the repeat runs; an effect the other way counts as inactive or inconclusive; note: nearly all actives have a fitted effect of over 55% in size)
# Summary of the method: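 P450-Glo CYP2D6 system: proluciferin substrate converted by enzyme to luciferin, read by luminescence proportional to activity. Enzyme-substrate mix with compound 10 min at room temperature, then NADPH regeneration 1 h before detection reagent.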
# [14] = Cytotoxicity counterscreen for inhibitors of SARS-CoV-2 cell entry (AID 1645845; calls by dose curve; note: nearly all actives have a fitted effect of over 50% in size)
# Summary of the method: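 After a 15 min room-temperature ATPLite 1step step, luminescence reflected ATP remaining in HEK293-ACE2 cells exposed to compound for 1 h plus 48 h at 37 C, with percent activity set by cell and no-cell controls.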
# [15] = tested on: CRL-7250; experiment: qHTS assay to identify novel small-molecules to repurpose for Merkel cell carcinoma treatment (AID 1296009); details: MCC and control cell lines, CellTiter-Glo viability, 72 h; series mostly up to 92 µM; note: nearly all actives have a fitted effect of over 60% in size
# Summary of the method: as §2
# [16] = biological target: Catechol O-methyltransferase (Homo sapiens) (UniProt P21964); experiment: Confirmatory Screen for Target Class Profiling of Small Molecule Inhibitors of Methyltransferases (AID 1745852; calls by dose curve; note: potency is the fitted concentration of half-maximal effect); details: MTase-Glo luminescence, SAH detection, recombinant enzyme; measured here: COMT max response; stronger effect = lower value
# [17] = biological target: Guanidinoacetate N-methyltransferase (Homo sapiens) (UniProt Q14353); experiment: as above; details: activity change, negative = inhibition: at 57.3 µM (top of the series) unless noted
# [18] = biological target: Nicotinamide N-methyltransferase (Homo sapiens) (UniProt P40261); experiment: as above; details: MTase-Glo luminescence, SAH detection, recombinant enzyme; measured here: NNMT max response; stronger effect = lower value
# [19] = biological target: Phenylethanolamine N-methyltransferase (Homo sapiens) (UniProt P11086); experiment: as above; details: MTase-Glo luminescence, SAH detection, recombinant enzyme; measured here: PNMT max response; stronger effect = lower value
# Phenylethanolamine N-methyltransferase (Homo sapiens), sequence (P11086 whole entry, looked up): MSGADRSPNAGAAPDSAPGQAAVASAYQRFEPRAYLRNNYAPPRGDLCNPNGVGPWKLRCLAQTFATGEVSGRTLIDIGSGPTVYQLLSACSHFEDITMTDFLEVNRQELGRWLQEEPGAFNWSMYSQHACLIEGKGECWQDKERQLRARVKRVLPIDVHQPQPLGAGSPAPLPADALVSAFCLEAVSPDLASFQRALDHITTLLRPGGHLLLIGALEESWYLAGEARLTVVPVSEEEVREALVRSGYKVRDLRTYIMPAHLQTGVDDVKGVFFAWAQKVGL
# Glutathione peroxidase 1 (Homo sapiens), sequence (P07203 whole entry, looked up): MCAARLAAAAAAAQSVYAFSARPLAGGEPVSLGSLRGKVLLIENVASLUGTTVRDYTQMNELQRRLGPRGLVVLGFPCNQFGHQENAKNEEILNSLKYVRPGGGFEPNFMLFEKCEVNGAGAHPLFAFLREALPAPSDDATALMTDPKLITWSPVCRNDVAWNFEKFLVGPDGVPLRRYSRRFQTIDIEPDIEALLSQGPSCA
# Cytochrome P450 2D6 (Homo sapiens), sequence (P10635 whole entry, looked up): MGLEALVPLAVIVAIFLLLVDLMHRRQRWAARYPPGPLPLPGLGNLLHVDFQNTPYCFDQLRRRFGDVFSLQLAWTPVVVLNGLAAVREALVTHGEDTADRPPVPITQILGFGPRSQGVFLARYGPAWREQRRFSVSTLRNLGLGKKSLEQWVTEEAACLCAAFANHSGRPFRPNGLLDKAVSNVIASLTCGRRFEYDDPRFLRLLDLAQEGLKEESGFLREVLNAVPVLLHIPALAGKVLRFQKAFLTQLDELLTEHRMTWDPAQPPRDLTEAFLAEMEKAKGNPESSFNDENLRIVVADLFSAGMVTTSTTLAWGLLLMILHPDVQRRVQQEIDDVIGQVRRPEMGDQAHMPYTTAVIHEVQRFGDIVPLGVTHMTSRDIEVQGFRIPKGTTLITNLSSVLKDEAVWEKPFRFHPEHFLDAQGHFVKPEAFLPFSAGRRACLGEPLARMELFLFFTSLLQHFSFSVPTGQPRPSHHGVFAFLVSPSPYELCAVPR
# Nicotinamide N-methyltransferase (Homo sapiens), sequence (P40261 whole entry, looked up): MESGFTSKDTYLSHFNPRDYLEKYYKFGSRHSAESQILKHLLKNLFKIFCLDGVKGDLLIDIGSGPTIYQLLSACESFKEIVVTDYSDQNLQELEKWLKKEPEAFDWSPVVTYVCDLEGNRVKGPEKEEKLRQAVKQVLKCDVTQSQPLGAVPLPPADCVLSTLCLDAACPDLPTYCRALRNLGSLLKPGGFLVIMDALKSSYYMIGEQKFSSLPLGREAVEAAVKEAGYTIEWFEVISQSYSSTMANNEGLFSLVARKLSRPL
# Catechol O-methyltransferase (Homo sapiens), sequence (P21964 whole entry, looked up): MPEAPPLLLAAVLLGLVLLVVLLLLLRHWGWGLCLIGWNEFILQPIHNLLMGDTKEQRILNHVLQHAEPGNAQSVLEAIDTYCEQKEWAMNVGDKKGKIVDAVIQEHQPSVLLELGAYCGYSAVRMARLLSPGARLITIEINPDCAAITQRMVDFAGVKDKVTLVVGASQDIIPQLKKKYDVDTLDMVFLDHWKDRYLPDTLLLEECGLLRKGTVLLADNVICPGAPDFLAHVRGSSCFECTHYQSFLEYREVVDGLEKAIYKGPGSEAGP
smiles,measurement,setting,value
C[C@@H]1C[C@@H](O)[C@]2(O)O[C@@H]3C[C@@]4(C=O)C(CC[C@@H]5C4CC[C@]4(C)[C@@H](C6=CC(=O)OC6)CC[C@]54O)C[C@H]3O[C@@H]2O1 (some centres undefined),Potency,[1],inactive
same,Potency,[2],79.6 nM (active)
same,Potency,[3],inactive
same,Potency,[4],100 nM (active)
same,Potency,[5],inactive
C=C1[C@@H](C)[C@H]2[C@H](Cc3ccccc3)NC(=O)[C@]23[C@H](OC(C)=O)/C=C/[C@](C)(O)C(=O)[C@@H](C)C/C=C/[C@H]3[C@@H]1O,Potency,[3],inactive
same,Potency,[6],inactive
same,Potency,[4],2590 nM (active)
same,Potency,[7],inactive
same,Potency,[5],inactive
C=CCN1CC[C@]23c4c5ccc(O)c4O[C@H]2[C@@H](O)CC[C@@]3(O)[C@H]1C5,Potency,[1],inactive
same,Potency,[2],inactive
same,Potency,[3],inactive
same,Potency,[6],inactive
same,Potency,[8],inactive
same,Potency,[7],inactive
same,Potency,[5],inactive
same,Potency,[9],inactive
CCC1NC(=O)C2C(Cl)C(Cl)CN2C(=O)C(CC)NC(=O)CC(c2ccccc2)NC(=O)C(CO)NC1=O (centres undefined),Potency,[3],inactive
same,Potency,[6],2320 nM (active)
same,outcome,[10],inactive [at 17.4 µM]
same,outcome,[11],inactive [at 17.4 µM]
same,Potency,[8],inactive
same,Potency,[7],inactive
same,Potency,[5],inactive
CN(C)[C@@H]1C(=O)C(C(N)=O)=C(O)[C@@]2(O)C(=O)C3=C(O)c4c(O)ccc(Cl)c4[C@@](C)(O)C3C[C@@H]12 (some centres undefined),Potency,[1],inactive
same,Potency,[2],inactive
same,Potency,[3],inactive
same,Potency,[6],1680 nM (active)
same,max response,[4],-13.4% (inactive)
same,outcome,[11],inactive
same,Potency,[8],inactive
same,Potency,[7],inactive
same,Potency,[5],inactive
same,Potency,[9],inactive
CCC1C2CC3C4N(C)c5ccccc5C45CC(C2C5O)N3C1O (centres undefined),Potency,[2],inactive
same,Potency,[3],inactive
same,max response,[4],6.75% (inactive)
same,Potency,[8],inactive
same,Potency,[5],inactive
same,Potency,[9],inactive
COC1C(O)C(C)OC(OC2C(CO)O[C@@H](O[C@@H]3CC4CCC5C(CC[C@]6(C)[C@@H](C7=CC(=O)OC7)CC[C@]56O)[C@@]4(C)[C@H](OC(C)=O)C3)C(O)C2O)C1O (some centres undefined),Potency,[1],inactive
same,Potency,[2],2420 nM (active)
same,Potency,[3],inactive
same,Potency,[6],inactive
same,outcome,[11],inactive [at 17.4 µM]
same,Potency,[7],10000 nM (active)
C=C1[C@@]23C(=O)O[C@H](C)[C@]24O[C@@]2(C(=C)[C@]5(C=CC(=O)OC5(C)C)CC[C@]32C)[C@H](O)[C@@]1(C)OC4=O,Potency,[2],inactive
same,Potency,[6],inactive
same,outcome,[10],inactive [at 17.4 µM]
same,Potency,[8],inactive
same,Potency,[7],inactive
same,Potency,[5],inactive
same,Potency,[9],inactive
C[C@]12CC[C@H](O)C[C@H]1CC[C@@H]1[C@@H]2[C@H](O)C[C@]2(C)[C@@H](c3ccc(=O)oc3)CC[C@]12O,Potency,[3],inactive
same,Potency,[6],inactive
same,Potency,[4],51.7 nM (active)
same,Potency,[8],100 nM (active)
same,Potency,[7],112 nM (active)
same,Potency,[5],inactive
COC1C=CC23c4cc5c(cc4COC2(O)CN(C)C3C1)OCO5 (centres undefined),Potency,[12],inactive
same,Potency,[1],inactive
same,Potency,[2],inactive
same,Potency,[3],inactive
same,Potency,[6],inactive
same,outcome,[10],inactive
same,Potency,[8],inactive
same,Potency,[7],inactive
same,Potency,[5],inactive
CCc1nn(C)c(C(=O)NCc2ccc(Oc3ccc(C)cc3)cc2)c1Cl,Potency,[1],inactive
same,Potency,[3],inactive
same,Potency,[6],inactive
same,Potency,[8],inactive
same,Potency,[7],inactive
same,Potency,[5],inactive
COc1cc2c(c(OC)c1OC)-c1ccc(SC)c(=O)cc1[C@@H](NC(C)=O)CC2,Potency,[2],5.8 nM (active)
same,Potency,[3],inactive
same,Potency,[6],inactive
same,Potency,[4],5.8 nM (active)
Cc1sc2c(c1C)C(c1ccc(Cl)cc1)=NC(CC(=O)Nc1ccc(O)cc1)c1nnc(C)n1-2 (centres undefined),Potency,[13],inactive
same,Potency,[14],inactive
same,Potency,[5],inactive
same,Potency,[9],3160 nM (active)
CN1CCN(c2nc3ccccc3nc2Cl)CC1,Potency,[12],inactive
same,Potency,[1],inactive
same,Potency,[2],inactive
same,Potency,[3],inactive
same,Potency,[6],inactive
same,outcome,[4],inactive
same,outcome,[11],inactive
same,Potency,[8],inactive
same,Potency,[7],inactive
same,Potency,[5],inactive
CC(=O)O[C@H]1CC[C@@]2(CI)C(=CC[C@@H]3[C@@H]2CC[C@]2(C)C(=O)CC[C@@H]32)C1,Potency,[1],inactive
same,Potency,[3],inactive
same,Potency,[6],inactive
same,Potency,[15],inactive
same,outcome,[10],inactive
same,Potency,[8],inactive
same,Potency,[7],inactive
same,Potency,[5],inactive
same,Potency,[9],inactive
N#Cc1cn([C@@H]2O[C@H](CO)[C@H](O)[C@@H]2O)c2ncnc(N)c12,Potency,[1],inactive
same,Potency,[13],inactive
same,Potency,[2],7.3 nM (active)
same,activity,[16],-98.2%
same,Potency,[17],38300 nM (active)
same,activity,[18],-89.8%
same,activity,[19],-99.9%
same,Potency,[3],inactive
same,Potency,[4],36.6 nM (active)
C=C(CO)C(=O)O[C@H]1CC(=C)[C@@H]2C[C@H](O)C(=C)[C@@H]2[C@H]2OC(=O)C(=C)[C@@H]21,Potency,[12],inactive
same,Potency,[2],2010 nM (active)
same,activity,[16],-80.9%
same,"activity change, negative = inhibition",[17],-4.37%
same,activity,[18],-6.26%
same,activity,[19],-8.66%
same,Potency,[3],inactive
same,Potency,[6],inactive
same,outcome,[4],inactive
same,Potency,[8],inactive
same,Potency,[7],inactive
same,Potency,[5],inactive
same,Potency,[9],inactive

# Source: PubChem BioAssay (NCATS)
